Only some compounds are listed: those with a hit (about 5.3% of all), similar ones and a draw of the others.
JMJD2E inh = blocks human JMJD2E demethylase activity; 1.6% of 230,000 active; Potency, µM (titrated, usually from 57.1 µM), for inactives: at the top dose activity change, negative = inhibition, most hits filed as inhibitors; B2RXH2; AID 2147; JMJD2E catalytic domain, FDH-coupled NADH fluorescence (FDH is formaldehyde dehydrogenase);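 further: potency means the concentration at half of the fitted maximal effect; 0% = wells with enzyme and -100% = buffer wells without enzyme; nearly all actives have a fitted effect of over 50% in size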
Target sequence (B2RXH2 1-337 limits assumed): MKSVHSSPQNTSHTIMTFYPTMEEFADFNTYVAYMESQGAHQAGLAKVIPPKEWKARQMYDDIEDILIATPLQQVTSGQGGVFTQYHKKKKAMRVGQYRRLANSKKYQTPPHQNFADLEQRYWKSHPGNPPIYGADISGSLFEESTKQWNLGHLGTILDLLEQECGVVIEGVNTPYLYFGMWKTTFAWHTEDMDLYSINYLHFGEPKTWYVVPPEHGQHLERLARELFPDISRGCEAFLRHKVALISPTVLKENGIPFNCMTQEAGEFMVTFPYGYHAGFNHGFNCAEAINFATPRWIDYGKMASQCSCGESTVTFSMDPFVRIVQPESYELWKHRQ
Sfp inh = blocks B. subtilis Sfp PPTase activity; 3.5% of 310,000 active; AID 1490; Potency, µM, for inactives: largest response in the series, negative = inhibition, most hits filed as inhibitors; Biochemical Sfp PPTase activity, qHTS; Q9F4F7;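 further: the enzyme is Sfp with the accession as filed and its product quenches rhodamine fluorescence; potency means the concentration at half of the fitted maximal effect; 0% = enzyme reaction without inhibitor and -100% = no enzyme wells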
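Sfp 15 nM + cpd, 15 min RT; start w/ rhodamine-CoA 5 uM, BHQ-2-YbbR 12.5 uM (final); 50 mM Hepes pH 7.6, 10 mM MgCl2, 0.01% NP-40, 0.01% BSA; read 525/598 nm at 0 and 30 min.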
Tau FP inhib = tau fibrillization inhibition (FP). P10636. K18 P301L tau heparin fibrillization, Alexa594 FP, 6 h. Potency, µM (doses to about 57.7 µM), without a hit: top-dose activity, negative = inhibition, hits mostly inhibitors. 0.39% of 280,000 active. AID 1468; further: potency means the concentration at half of the fitted maximal effect; nearly all actives have a fitted effect of over 55% in size
Target sequence (P10636 561-689 P618L limits assumed): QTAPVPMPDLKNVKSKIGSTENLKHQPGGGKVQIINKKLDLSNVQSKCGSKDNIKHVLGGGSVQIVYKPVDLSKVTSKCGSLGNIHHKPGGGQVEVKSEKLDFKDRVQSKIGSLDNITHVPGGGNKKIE
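Heparin (20 uM) drove fibril formation of recombinant tau K18 P301L, 15 uM unlabeled with 0.24 uM Alexa 594 label, for 6 hr at 37 C in 100 mM sodium acetate pH 7. Fluorescence polarization (555/632 nm) read 1 hr after 30 uM ThT.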
Coupling enz = counter-screen for Giardia aldolase inhibitors: coupling enzyme system. coupling enzyme system counterscreen, AmpLite Red fluorescence. activity change, negative = inhibition, % at 58.2 µM, hits read low. 0.67% of 290,000 active. AID 2472; in the data active means activity change below about -30%
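Counterscreen of the coupled detection system alone, without aldolase: glyceraldehyde-3-phosphate coupling enzymes plus AmpLite Red readout. Compounds at 57.5 uM final, 10 min RT preincubation, 20 min RT reaction, fluorescence 525/598 nm.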
Tau ThT inhib = blocks human tau fibril formation measured by thioflavin T; recombinant tau K18 P301L, heparin-induced fibrillization, ThT fluorescence; P10636; 2.1% of 270,000 active; Potency, µM (doses to about 57.4 µM), without a hit: top-dose activity, negative = inhibition, hits mostly inhibitors; AID 1460; further: potency means the concentration at half of the fitted maximal effect; nearly all actives have a fitted effect of over 55% in size
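Recombinant human tau K18 fragment […] carrying P301L, 15 uM unlabeled plus 0.24 uM Alexa 594-labeled, was fibrillized with 20 uM heparin in 100 mM sodium acetate pH 7 for 6 hr at 37 C; 30 uM ThT fluorescence read after 1 hr.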
Tau fluor cs = counter-screen for tau fibril formation inhibitors | Potency, µM (top dose mostly 57.7 µM), inactives show at the highest dose activity change, negative = decrease | 0.93% of 280,000 active | tau K18 P301L (four-repeat tau fragment) Alexa594 fluorescence, heparin fibrillization; further: potency means the concentration at half of the fitted maximal effect; nearly all actives have a fitted effect of over 55% in size
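Human K18 P301L tau (15 uM unlabeled plus 0.24 uM Alexa 594-labeled, final) in 100 mM sodium acetate pH 7 was mixed with compound and 20 uM heparin and incubated 6 hr at 37 C.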
Starred values were filed as active, the others as inactive; ! = not confirmed by another sample; [ ] = another dose, or the depositor's remark. Unless noted, the call rests on the fitted dose curve; in most records, active means well fitted curve in the direction sought with a large enough effect; inconclusive means small, poorly fitted or top-dose-only effect, or another doubt; inactive means no such curve, though single readings can be large; an effect the other way counts as inactive or inconclusive. Unless noted, on the % scale 0 is the no-effect control and ±100 the full control effect.

For Nc1nnc(SC2CC(=O)N(c3ccccc3)C2=O)s1 (stereo unspecified) the results were JMJD2E inh -9%, Sfp inh 79µM*, Tau FP inhib -1%, Coupling enz 0, Tau ThT inhib inconclusive and Tau fluor cs -19%.
`CCCn1c(=N)n(CC(O)c2ccco2)c2ccccc21` (stereo unspecified) gave JMJD2E inh -1%, Sfp inh 8%, Tau FP inhib -3%, Coupling enz -4, Tau ThT inhib -1% and Tau fluor cs 2%.
Screening CCc1nn2c(=O)cc(COC(=O)c3ccccc3NC(=O)COc3ccc(F)cc3)nc2s1 returned Tau FP inhib -13%, Tau ThT inhib 0% and Tau fluor cs -6%.
C=Cc1ccc(CSc2nnc(C)n3c2cc2occc23)cc1 was read as Tau FP inhib -8%, Tau ThT inhib inconclusive and Tau fluor cs -25%.
Screening CCCCc1nn2c(=O)cc(COC(=O)c3ccccc3C)nc2s1 returned Tau FP inhib 0%, Tau ThT inhib inconclusive and Tau fluor cs -16%.
O=C(CO/N=C/c1cccc([N+](=O)[O-])c1)Nc1ccc2ccccc2c1 was read as JMJD2E inh -15%, Sfp inh inconclusive, Tau FP inhib -6%, Coupling enz -4, Tau ThT inhib inconclusive and Tau fluor cs 13µM*[quencher].
Screening CCOc1ccc(C2C(C(N)=O)=C(C)Nc3nc(SCc4ccccc4)nn32)cc1 (stereo unspecified) returned Tau FP inhib inconclusive, Tau ThT inhib 12% and Tau fluor cs -7%.
For Cn1c(=O)c([N+](=O)[O-])c(-n2ccnc2)c2ccccc21 the results were JMJD2E inh -29%, Sfp inh 56µM*, Tau FP inhib -5%, Coupling enz 2, Tau ThT inhib inconclusive and Tau fluor cs -19%.
`NC(N)=Nc1ccc(Cl)cc1` gave JMJD2E inh 7%, Sfp inh 12%, Tau FP inhib -4%, Coupling enz -1, Tau ThT inhib -3% and Tau fluor cs -6%.
`CS(=O)(=O)Nc1c(O)ccc2c1CCCC2C1=NCCN1` (stereo unspecified) gave Sfp inh 5%, Tau FP inhib -7%, Tau ThT inhib -3% and Tau fluor cs -2%.
Screening COC(=O)c1cc(O)cc(OC)c1C(=O)c1c(O)cc(C)cc1O returned JMJD2E inh -15%, Sfp inh 17%, Tau FP inhib 2%, Coupling enz 5, Tau ThT inhib -1% and Tau fluor cs -2%.
CCCCn1c(N)c(N(CCOC)C(=O)c2cc(-c3ccncc3)nc3ccccc23)c(=O)[nH]c1=O was read as Sfp inh 11%.
For COc1ccc(OCC(=O)Nc2nc(-c3ccc(Br)cc3)ns2)cc1 the results were Tau FP inhib inconclusive, Tau ThT inhib -17% and Tau fluor cs -28%.
Cc1ccc(CNC(=O)c2cn(C3CCCCC3)c(=O)c3c2c2ccccc2n3C)o1 was read as JMJD2E inh inconclusive, Sfp inh 18µM*, Tau FP inhib -2%, Coupling enz -8, Tau ThT inhib inconclusive and Tau fluor cs -22%.
`CC(C)(C)c1ccc(C(=O)Nc2ccc(N3CCOCC3)cc2)cc1` gave JMJD2E inh -1%, Sfp inh -3%, Tau FP inhib -12%, Coupling enz -2, Tau ThT inhib 4.5µM* and Tau fluor cs inconclusive.
COC(=O)c1ccc(NC(=O)NCCn2nnc3cc(S(=O)(=O)N(C)C)ccc32)cc1 was read as Tau FP inhib 9%, Tau ThT inhib -1% and Tau fluor cs 0%.
CCc1ccccc1NC(=O)CN(c1ccccc1)S(=O)(=O)c1ccsc1C(=O)OC was read as Tau FP inhib 2%, Tau ThT inhib -14% and Tau fluor cs -15%.
Screening CCOC(=O)c1c(NC(=O)c2noc3c2CCCC3)sc(C)c1C returned JMJD2E inh -10%, Sfp inh 32µM*, Tau FP inhib -9%, Coupling enz -1, Tau ThT inhib -18% and Tau fluor cs -21%.
Screening CCOc1cc(/C=C2\SC(=S)N(Nc3ccccc3)C2=O)ccc1O returned JMJD2E inh 4%, Sfp inh inconclusive, Tau FP inhib 1%, Coupling enz -3, Tau ThT inhib 11µM* and Tau fluor cs 13µM*[quencher].
`O=C(Nc1ccc(Cl)c(S(=O)(=O)Nc2ccccc2Cl)c1)c1cccs1` gave JMJD2E inh -3%, Sfp inh 13%, Tau FP inhib inconclusive, Coupling enz 9, Tau ThT inhib -6% and Tau fluor cs 25µM*[quencher].
`c1ccc(-c2nn[nH]n2)nc1` gave JMJD2E inh inconclusive, Sfp inh 56µM*, Tau FP inhib 8%, Coupling enz 1 and Tau fluor cs 4%.
For COc1ccc(-c2csc(NC(C)=O)n2)cc1OC the results were JMJD2E inh 9%, Sfp inh 50µM*, Tau FP inhib -10%, Coupling enz -3, Tau ThT inhib -13% and Tau fluor cs -9%.
For CCOC(=O)Nc1sc(=S)n(C)c1C the results were JMJD2E inh -21%, Sfp inh 16µM*, Tau FP inhib -1%, Coupling enz 1, Tau ThT inhib -14% and Tau fluor cs -5%.
Screening O=C(CSc1ccc(-c2ccccn2)nn1)c1ccc([N+](=O)[O-])cc1 returned JMJD2E inh -26%, Sfp inh 32µM*, Tau FP inhib 2%, Coupling enz 2, Tau ThT inhib 16µM* and Tau fluor cs -28%.
`c1ccc(-c2n[nH]c(-c3ccccn3)n2)cc1` gave JMJD2E inh -5%, Sfp inh 12%, Tau FP inhib 0%, Coupling enz 2, Tau ThT inhib -12% and Tau fluor cs -9%.
COC(=O)c1c(-c2cccs2)csc1NC(=O)COc1ccc(C)cc1 was read as Tau FP inhib -4%, Tau ThT inhib inconclusive and Tau fluor cs -27%.
Cc1cccc(N(CC(=O)N/N=C/c2cc([N+](=O)[O-])ccc2Cl)S(C)(=O)=O)c1C was read as JMJD2E inh 2%, Sfp inh 6%, Tau FP inhib 8%, Coupling enz -59*, Tau ThT inhib -17% and Tau fluor cs inconclusive.
